Read-out in test [1]: Interleukin-8 (IL8), CXCL8 (gene 3576)
Briefly: BSK_BF4T_IL8: BioMAP Diversity Plus: BF4T Assay for Interleukin-8 (IL8) Biomarker Activity (AID 2284263). The conditions noted are these: primary human bronchial epithelial cells with fibroblasts. Summed up:
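Human bronchial epithelial cells with dermal fibroblasts co-culture; IL-8 measured by ELISA 24 hours after dosing, fitted vs DMSO. Cytotoxicity tracked in parallel cultures by SRB total-protein staining.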

Read-out in test [2]: Interleukin-1 alpha (IL1a), IL1A (gene 3552)
Briefly: BSK_BF4T_IL1a: BioMAP Diversity Plus: BF4T Assay for Interleukin-1 alpha (IL1a) Biomarker Activity (AID 2284264). The following applies: primary human bronchial epithelial cells with fibroblasts. A digest of the protocol: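 ELISA read-out of IL-1α from bronchial epithelial cell/dermal fibroblast co-cultures 24 h after compound addition. Increases scored against DMSO negative control. Cytotoxicity monitored by sulforhodamine B staining of parallel cultures.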

Read-out in a further test: Decorin, DCN (gene 1634)
Description: BSK_MyoF_Decorin: BioMAP Diversity Plus: MyoF Assay for Decorin Biomarker Activity (AID 2284265). The conditions noted are these: primary human lung fibroblasts. Summed up: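 Human lung fibroblasts in the MyoF system were exposed to compound for 24 h, after which decorin was quantified by ELISA. Activity was fitted in the positive direction relative to DMSO negative control.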

Read-out in a further test: KRT18 (gene 3875)
Description: BSK_BF4T_Keratin818: BioMAP Diversity Plus: BF4T Assay for Keratin 818 Biomarker Activity (AID 2284266). The conditions noted are these: primary human bronchial epithelial cells with fibroblasts. Summed up:
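Keratin 8/18 levels quantified by ELISA after 24 h chemical treatment of bronchial epithelial cell/dermal fibroblast co-cultures, fitted in positive direction relative to DMSO. Parallel SRB staining tracks overt cytotoxicity.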

The nature of test [3]: BSK_MyoF_SRB: Viability Assessment in the BioMAP Diversity Plus: MyoF Assay (AID 2284267).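 Note: total protein by SRB absorbance in parallel cultures as cytotoxicity measure.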 The conditions noted are these: primary human lung fibroblasts. Summed up: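 Lung fibroblast cultures, 24 h post-dose; fix 10% TCA, stain 0.1% SRB, read 560 nm. Signal = total protein as cytotoxicity measure; fitted relative to DMSO negative control.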
Read-out in test [4]: Matrix Metallopeptidase 1 (MMP1), MMP1 (gene 4312)
Description: BSK_MyoF_MMP1: BioMAP Diversity Plus: MyoF Assay for Matrix Metallopeptidase 1 (MMP1) Biomarker Activity (AID 2284268). The conditions noted are these: primary human lung fibroblasts. Summed up: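 ELISA readout of MMP1 in primary human lung fibroblast cultures, 24 h post-dosing. Gain of signal versus DMSO vehicle control defines activity. Parallel SRB staining (0.1% after 10% TCA fixation, 560 nm) flags overt cytotoxicity.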

Read-out in test [5]: Tissue plasminogen activator (tPA), PLAT (gene 5327)
Description: BSK_BF4T_tPA: BioMAP Diversity Plus: BF4T Assay for Tissue plasminogen activator (tPA) Biomarker Activity (AID 2284272). The following applies: primary human bronchial epithelial cells with fibroblasts. A digest of the protocol:
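tPA level quantified by ELISA at 24 h post-treatment in bronchial epithelial/dermal fibroblast co-cultures, gain of signal scored against DMSO baseline. Parallel cultures stained with 0.1% SRB (560 nm) to flag overt cytotoxicity.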

Read-out in test [6]: TIMP metallopeptidase inhibitor 1 (TIMP1), TIMP1 (gene 7076)
Briefly: BSK_MyoF_TIMP1: BioMAP Diversity Plus: MyoF Assay for TIMP metallopeptidase inhibitor 1 (TIMP1) Biomarker Activity (AID 2284269). The conditions noted are these: primary human lung fibroblasts. Summed up: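 Fibroblasts from human lung are dosed with chemical, cultured 24 h, and assayed for TIMP-1 by ELISA. Increases over the DMSO baseline are scored, with SRB total-protein staining run in parallel for cytotoxicity.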

Read-out in test [7]: Matrix Metallopeptidase 3 (MMP3), MMP3 (gene 4314)
Description: BSK_BF4T_MMP3: BioMAP Diversity Plus: BF4T Assay for Matrix Metallopeptidase 3 (MMP3) Biomarker Activity (AID 2284271). The following applies: primary human bronchial epithelial cells with fibroblasts. A digest of the protocol: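 MMP-3 level read by ELISA after 24 h chemical exposure of bronchial epithelial cell/dermal fibroblast co-cultures, fitted upward relative to DMSO. Parallel cultures stained with 0.1% SRB after TCA fixation gauge overt cytotoxicity.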

Read-out in test [8]: Matrix Metallopeptidase 1 (MMP1), MMP1 (gene 4312)
Briefly: BSK_BF4T_MMP1: BioMAP Diversity Plus: BF4T Assay for Matrix Metallopeptidase 1 (MMP1) Biomarker Activity (AID 2284270). The conditions noted are these: primary human bronchial epithelial cells with fibroblasts. Summed up: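 MMP-1 quantified by ELISA in primary human bronchial epithelial/dermal fibroblast co-cultures, 24 hours post-dosing, with DMSO as baseline; parallel sulforhodamine B staining (560 nm) tracks overt cytotoxicity.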

Broadly, the AC50 is the midpoint of the concentration-response curve, whichever way the signal moves.

Each structure is given as a SMILES string. Values joined by “and” are separate entries in the source; they are usually repeats but may differ in a detail not shown here. Equal values may be shown once. A structure can be active in one record and inactive in another. Active and inactive are the calls of the source. Rule for the calls: active = hit-call score of the fitted dose curve at least 0.9, where 1 is the maximum; inactive = score below 0.9.

For the molecule `NC(=O)C(F)(F)C(F)(F)C(F)(F)C(F)F`, the outcome is “inactive” in test [1]; “inactive” in [2]; “inactive” in the test with Decorin, DCN (gene 1634); “inactive” in the test with KRT18 (gene 3875); “inactive” in test [3]; “inactive” in test [4]. For the same molecule, the result in [5] was inactive.
Take `O=C(O)C(F)(F)C(F)(F)C(F)(F)OC(F)(C(F)(F)F)C(F)(F)F`: the outcome in test [1] is “inactive”; in test [2], “inactive”; with Decorin, DCN (gene 1634), “inactive”; with KRT18 (gene 3875) it was “inactive”; in [3], “inactive”; in [4], “inactive”. For the same molecule, the outcome in test [6], in [7] and in [5] was inactive. In addition, the AC50 in test [7] is 39.5 µM (active).
Take `NC(=O)C(F)(F)C(F)(F)C(F)(F)C(F)(F)C(F)(F)C(F)(F)C(F)(F)F`: the outcome in test [1] is “inactive”; in test [2], “inactive”; with Decorin, DCN (gene 1634), “inactive”; with KRT18 (gene 3875), “inactive”; in [3], “inactive”; in test [4], “inactive”. Also, the result in test [6] and in test [5] was inactive.
Take `OCCCCC(F)(F)C(F)(F)C(F)(F)C(F)(F)F`: the outcome in test [1] was “inactive”; in test [2], “inactive”; in the test with Decorin, DCN (gene 1634), “inactive”; with KRT18 (gene 3875), “inactive”; in [3], “inactive”; in test [4], “inactive”. For the same molecule, the result in test [5] was inactive.
For the molecule `OCCCC(F)(F)C(F)(F)C(F)(F)C(F)(F)C(F)(F)C(F)(F)C(F)(F)C(F)(F)F`, the AC50 in test [1] is 47.9 µM (active) and 24.3 µM (active); in test [2] it was 46.4 µM (active) and 45.7 µM (active); with Decorin, DCN (gene 1634) it was 16.4 µM (active) and 14.4 µM (active); in the test with KRT18 (gene 3875), 47.1 µM (active) and 33.9 µM (active); in test [3] it was 12.9 µM (active) and 12.4 µM (active); in [4] it was 16.3 µM (active). In addition, the AC50 in [6] is 14.5 µM (active) and 13.7 µM (active); in test [7], 40.1 µM (active) and 40.6 µM (active); in test [5] it was 22.1 µM (active) and 21 µM (active). Moreover, the outcome in [4] was inactive.
Take `CNS(=O)(=O)C(F)(F)C(F)(F)C(F)(F)C(F)(F)C(F)(F)C(F)(F)C(F)(F)C(F)(F)F`: the AC50 in test [1] is 46300 nM (active); in [7], 13.3 µM (active). Besides, the outcome is “inactive” in test [1]; “inactive” in test [2]; “inactive” in the test with Decorin, DCN (gene 1634); “inactive” with KRT18 (gene 3875); “inactive” in test [3]; “inactive” in test [4]. For the same molecule, the result in [7] and in [5] was inactive.
For the molecule `O=C(O)C(F)(F)C(F)(F)C(F)(F)C(=O)O`, the outcome in [1] was “inactive”; in test [2] it was “inactive”; in the test with Decorin, DCN (gene 1634), “inactive”; with KRT18 (gene 3875), “inactive”; in test [3], “inactive”; in [4], “inactive”. For the same molecule, the outcome in test [6] and in [5] was inactive.
For the molecule `O=S(=O)(OCC(F)(F)F)C(F)(F)C(F)(F)C(F)(F)C(F)(F)F`, the outcome in [1] is “inactive”; in test [2], “inactive”; with Decorin, DCN (gene 1634), “inactive”; with KRT18 (gene 3875) it was “inactive”; in [3] it was “inactive”; in test [4], “inactive”. Besides, the outcome in test [5] was inactive.
With `O=C(O)C(F)(F)C(F)(F)C(F)(F)OC(F)(F)F`, in [1], the AC50 was 218 nM (active). Also, the outcome in test [1] is “inactive”; in [2] it was “inactive”; with Decorin, DCN (gene 1634), “inactive”; in the test with KRT18 (gene 3875), “inactive”; in test [3] it was “inactive”; in test [4], “inactive”. Moreover, the outcome in [6], in test [8] and in test [5] was inactive.
On to `FC(F)(F)C(F)(F)C(F)(F)C(F)(F)C(F)(F)C(F)(F)C(F)(F)CCI`, for which the outcome is “inactive” in test [1]; “inactive” in test [2]; “inactive” with Decorin, DCN (gene 1634); “inactive” with KRT18 (gene 3875); “inactive” in test [3]; “inactive” in test [4]. In addition, in test [5], the result was inactive.
Regarding `NC(=O)C(F)(F)C(F)(F)C(F)(F)F`, the outcome in test [1] was “inactive”; in [2] it was “inactive”; in the test with Decorin, DCN (gene 1634), “inactive”; in the test with KRT18 (gene 3875), “inactive”; in [3], “inactive”; in [4], “inactive”. Besides, the result in [6], in test [7] and in test [5] was inactive.
In the case of `O=C(O)CCC(F)(F)C(F)(F)C(F)(F)C(F)(F)C(F)(F)C(F)(F)C(F)(F)F`, the outcome is “inactive” in test [1]; “inactive” in test [2]; “inactive” in the test with Decorin, DCN (gene 1634); “inactive” with KRT18 (gene 3875); “inactive” in [3]; “inactive” in [4]. Further, the result in test [6] and in test [5] was inactive.
For the molecule `NS(=O)(=O)C(F)(F)C(F)(F)C(F)(F)C(F)(F)C(F)(F)C(F)(F)F`, the outcome is “inactive” in test [1]; “inactive” in test [2]; “inactive” in the test with Decorin, DCN (gene 1634); “inactive” with KRT18 (gene 3875); “inactive” in test [4]; “inactive” in test [8]. Moreover, the result in [5] was inactive. Moreover, the AC50 in the test with KRT18 (gene 3875) was 30 µM (active); in [3] it was 13.4 µM (active) and 30 µM (active).
Consider `C=CC(=O)OCCC(F)(F)C(F)(F)C(F)(F)C(F)(F)F`, for which the outcome in test [1] was “inactive”; in [2], “inactive”; with Decorin, DCN (gene 1634), “inactive”; with KRT18 (gene 3875) it was “inactive”; in test [3], “inactive”; in [4] it was “inactive”. Moreover, the result in [8] and in test [5] was inactive.
As for `OCC(F)(F)C(F)(F)C(F)(F)C(F)(F)C(F)(F)C(F)(F)C(F)(F)C(F)(F)CO`, the outcome in [1] was “inactive”; in test [2] it was “inactive”; with Decorin, DCN (gene 1634), “inactive”; with KRT18 (gene 3875) it was “inactive”; in test [3] it was “inactive”; in test [4] it was “inactive”. Further, the result in test [6] was inactive. In addition, the AC50 in test [3] was 47.2 µM (active); in test [4], 49.5 µM (active); in test [5], 9.85 µM (active) and 12.6 µM (active).
Turning to `OCC(O)CC(F)(F)C(F)(F)C(F)(F)C(F)(F)F` (stereo not drawn), in test [1], the AC50 was 220 nM (active). Moreover, the outcome in test [1] was “inactive”; in [2], “inactive”; with Decorin, DCN (gene 1634) it was “inactive”; in the test with KRT18 (gene 3875), “inactive”; in [3], “inactive”; in test [4] it was “inactive”. In addition, the outcome in test [6], in test [7] and in [5] was inactive.

These data come from PubChem BioAssay (EPA / NIEHS).
